Ten compounds from PubChem BioAssay (NCI) can be followed below.

About 79,000 compounds went through this panel and 15% of them were active in at least one assay; those are over-represented in the sample as a whole. Values without a mark were called inactive. Active and inactive are the calls of the source. No stated cut-off is given here; in the data, active means growth inhibition above about 70%; inactive means the rest.

A short description of assay [1]: NCI Yeast Anticancer Drug Screen. Data for the rad50 strain (AID 155).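 Further: 0% = growth of vehicle-only cultures of the same strain.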 Conditions: S. cerevisiae rad50 strain growth inhibition, hits give high values. The procedure, abridged: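 Yeast carrying a defined DNA repair defect were exposed to test compounds, and growth was compared with vehicle-treated controls to give percent inhibition.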
Assay [2] in a line: NCI Yeast Anticancer Drug Screen. Data for the mec2-1 strain (AID 157). Conditions: S. cerevisiae mec2-1 strain, hits give high values. An outline of the steps:
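Using mec2-1 yeast: add compound, measure growth, express inhibition versus vehicle-treated cultures.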

Assay [3] is described as follows: NCI Yeast Anticancer Drug Screen. Data for the sgs1 mgt1 strain (AID 161).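 Further: 0% = growth of cultures given vehicle only.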 As to conditions: S. cerevisiae sgs1 mgt1 strain, hits give high values. An outline of the steps:
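Compounds are added to genetically altered yeast, and growth is compared with cultures given vehicle alone to give percent inhibition.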

The nature of assay [4]: NCI Yeast Anticancer Drug Screen. Data for the cln2 rad14 strain (AID 165).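 Further: 0% = growth equal to vehicle treated cultures.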 Conditions: S. cerevisiae cln2 rad14 strain, hits give high values. An outline of the steps:
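Yeast strain cln2 rad14, bearing defects in cell cycle control and DNA repair, serves as the test system; values reflect growth inhibition compared with vehicle.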

Assay [5] can be described thus: NCI Yeast Anticancer Drug Screen. Data for the bub3 strain (AID 167). Conditions: S. cerevisiae bub3 mutant strain, hits give high values. An outline of the steps: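 Compounds were applied to a genetically altered yeast strain carrying a cell-cycle control defect. Growth inhibition was scored against vehicle-treated controls.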
Assay [6] in a line: NCI Yeast Anticancer Drug Screen. Data for the mlh1 rad18 strain (AID 175). Conditions: S. cerevisiae mlh1 rad18 strain growth inhibition, hits give high values. An outline of the steps: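 Steps: expose repair-defective yeast to compound; measure growth; express inhibition against vehicle-treated controls.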
Where [7] appears, read: at 5.0 µM (retest, dose inferred, filed as 0.5).
The mark [8] stands for this setting: at 50.0 µM (retest, dose inferred, filed as 5.0).

In the case of `O=c1[nH]c2cc(Cl)ccc2nc1/C=C(\O)c1ccccn1`, the growth inhibition was 20% in assay [1] (setting [7]); 79% (active) in assay [1] (setting [8]); 60% in assay [1] (at 50.0 µM); 7% in assay [2] (setting [7]); 49% in assay [2] (setting [8]); 37.8% in assay [2] (at 50.0 µM). For the same compound, the growth inhibition is 8% in assay [3] (setting [7]); 71% (active) in assay [3] (setting [8]); 74.8% (active) in assay [3] (at 50.0 µM); 8% in assay [4] (setting [7]); 64% in assay [4] (setting [8]); 34.1% in assay [4] (at 50.0 µM). Moreover, the growth inhibition in assay [5] (setting [7]) was 21%; in assay [5] (setting [8]), 27%; in assay [5] (at 50.0 µM) it was 44.5%; in assay [6] (setting [7]) it was -1%; in assay [6] (setting [8]), 82% (active); in assay [6] (at 50.0 µM), 88% (active).
Turning to `Cc1cc(N/N=C/c2ccc([N+](=O)[O-])o2)c2cc3c(cc2n1)OCO3`, the growth inhibition in assay [1] (setting [7]) was 23%; in assay [1] (setting [8]) it was 99% (active); in assay [1] (at 50.0 µM), 96.7% (active); in assay [2] (setting [7]) it was 16%; in assay [2] (setting [8]) it was 100% (active); in assay [2] (at 50.0 µM), 92.3% (active). Also, the growth inhibition in assay [3] (setting [7]) is 33%; in assay [3] (setting [8]) it was 99% (active); in assay [3] (at 50.0 µM) it was 97.5% (active); in assay [4] (setting [7]), 4%; in assay [4] (setting [8]) it was 99% (active); in assay [4] (at 50.0 µM), 92.7% (active). Besides, the growth inhibition is 8% in assay [5] (setting [7]); 99% (active) in assay [5] (setting [8]); 90.5% (active) in assay [5] (at 50.0 µM); 23% in assay [6] (setting [7]); 99% (active) in assay [6] (setting [8]); 95.3% (active) in assay [6] (at 50.0 µM).
On to `ClCc1c(-c2ccccc2)oc(-c2ccccc2)c1CCl`, for which the growth inhibition in assay [1] (setting [7]) was 0%; in assay [1] (setting [8]), 49%; in assay [1] (at 50.0 µM) it was 32.6%; in assay [2] (setting [7]), 1%; in assay [2] (setting [8]), 64%; in assay [2] (at 50.0 µM) it was 34%. Besides, the growth inhibition was 6% in assay [3] (setting [7]); 72% (active) in assay [3] (setting [8]); 68.8% in assay [3] (at 50.0 µM); 1% in assay [4] (setting [7]); 38% in assay [4] (setting [8]); 21.9% in assay [4] (at 50.0 µM). The growth inhibition in assay [5] (setting [7]) was 1%; in assay [5] (setting [8]), 40%; in assay [5] (at 50.0 µM) it was 8.25%; in assay [6] (setting [7]) it was 1%; in assay [6] (setting [8]), 86% (active); in assay [6] (at 50.0 µM), 73.4% (active).
Consider `O=C(COc1ccc(Br)cc1Br)N1N=C(c2ccc([N+](=O)[O-])o2)CC1(O)c1ccccc1` (stereo not given), for which the growth inhibition in assay [1] (setting [7]) is 23%; in assay [1] (setting [8]) it was 23%; in assay [1] (at 50.0 µM), 19.4%; in assay [2] (setting [7]) it was 6%; in assay [2] (setting [8]), 6%; in assay [2] (at 50.0 µM), 71.2% (active). Also, the growth inhibition was 12% in assay [3] (setting [7]); 12% in assay [3] (setting [8]); 70.7% (active) in assay [3] (at 50.0 µM); 0% in assay [4] (setting [7]); 0% in assay [4] (setting [8]); 76.2% (active) in assay [4] (at 50.0 µM). In addition, the growth inhibition in assay [5] (setting [7]) was 7%; in assay [5] (setting [8]), 7%; in assay [5] (at 50.0 µM), 59.6%; in assay [6] (setting [7]), 22%; in assay [6] (setting [8]) it was 22%; in assay [6] (at 50.0 µM) it was 58.8%.
Take `CCN(CC)c1cc(Nc2c3ccc(Cl)cc3nc3cc(Cl)ccc23)ccc1O`: the growth inhibition was 1% in assay [1] (setting [7]); 4% in assay [1] (setting [8]); 34.5% in assay [1] (at 50.0 µM); -39% in assay [2] (setting [7]); -3% in assay [2] (setting [8]); -11.2% in assay [2] (at 50.0 µM). Moreover, the growth inhibition in assay [3] (setting [7]) was -3%; in assay [3] (setting [8]), -4%; in assay [3] (at 50.0 µM), -4.35%; in assay [4] (setting [7]), -6%; in assay [4] (setting [8]), -3%; in assay [4] (at 50.0 µM), 71.7% (active). Also, the growth inhibition is -5% in assay [5] (setting [7]); -10% in assay [5] (setting [8]); 0.75% in assay [5] (at 50.0 µM); 0% in assay [6] (setting [7]); -2% in assay [6] (setting [8]); -0.95% in assay [6] (at 50.0 µM).
For `N#CC(=C1C=CC(=NO)C=C1)c1cccc2ccccc12`, the growth inhibition was 36% in assay [1] (setting [7]); 91% (active) in assay [1] (setting [8]); 93.2% (active) in assay [1] (at 50.0 µM); 15% in assay [2] (setting [7]); 94% (active) in assay [2] (setting [8]); 95.5% (active) in assay [2] (at 50.0 µM). The growth inhibition in assay [3] (setting [7]) is 39%; in assay [3] (setting [8]) it was 92% (active); in assay [3] (at 50.0 µM), 93.1% (active); in assay [4] (setting [7]) it was 3%; in assay [4] (setting [8]) it was 91% (active); in assay [4] (at 50.0 µM), 90.2% (active). For the same compound, the growth inhibition in assay [5] (setting [7]) is 5%; in assay [5] (setting [8]), 91% (active); in assay [5] (at 50.0 µM), 96.2% (active); in assay [6] (setting [7]) it was 28%; in assay [6] (setting [8]), 91% (active); in assay [6] (at 50.0 µM) it was 87.8% (active).
For `Nc1ccccc1N=Nc1c(S(=O)(=O)O)cc2cc(S(=O)(=O)O)cc(O)c2c1O`, the growth inhibition in assay [1] (setting [7]) is 17%; in assay [1] (setting [8]), 23%; in assay [1] (at 50.0 µM), -24%; in assay [2] (setting [7]), 3%; in assay [2] (setting [8]) it was 5%; in assay [2] (at 50.0 µM) it was -10.9%. Besides, the growth inhibition in assay [3] (setting [7]) was -3%; in assay [3] (setting [8]), 11%; in assay [3] (at 50.0 µM) it was -27.6%; in assay [4] (setting [7]), 34%; in assay [4] (setting [8]) it was -10%; in assay [4] (at 50.0 µM), 27.9%. In addition, the growth inhibition in assay [5] (setting [7]) was 17%; in assay [5] (setting [8]), 12%; in assay [5] (at 50.0 µM), -33.5%; in assay [6] (setting [7]), 5%; in assay [6] (setting [8]), 7%; in assay [6] (at 50.0 µM), -33.9%.
On to `CCCCCCCCCCCCCCOCCS(=O)(=O)O`, for which the growth inhibition in assay [1] (setting [7]) is 18%; in assay [1] (setting [8]), 83% (active); in assay [1] (at 50.0 µM), 70.8% (active); in assay [2] (setting [7]) it was -9%; in assay [2] (setting [8]), 69%; in assay [2] (at 50.0 µM), 52.4%. Further, the growth inhibition was 16% in assay [3] (setting [7]); 80% (active) in assay [3] (setting [8]); 78.8% (active) in assay [3] (at 50.0 µM); -12% in assay [4] (setting [7]); 61% in assay [4] (setting [8]); 38.4% in assay [4] (at 50.0 µM). Besides, the growth inhibition is 6% in assay [5] (setting [7]); 85% (active) in assay [5] (setting [8]); 29.8% in assay [5] (at 50.0 µM); 7% in assay [6] (setting [7]); 83% (active) in assay [6] (setting [8]); 79.4% (active) in assay [6] (at 50.0 µM).
With `CCCCCCCCCCCCOc1c(Cl)cc(Cl)c(Cl)c1Cc1c(O)c(Cl)cc(Cl)c1Cl`, the growth inhibition is 1% in assay [1] (setting [7]); 86% (active) in assay [1] (setting [8]); 97.5% (active) in assay [1] (at 50.0 µM); 0% in assay [2] (setting [7]); 92% (active) in assay [2] (setting [8]); 98.5% (active) in assay [2] (at 50.0 µM). Besides, the growth inhibition in assay [3] (setting [7]) was 2%; in assay [3] (setting [8]) it was 72% (active); in assay [3] (at 50.0 µM) it was 98.3% (active); in assay [4] (setting [7]), -2%; in assay [4] (setting [8]), 87% (active); in assay [4] (at 50.0 µM), 97.2% (active). The growth inhibition was 0% in assay [5] (setting [7]); 89% (active) in assay [5] (setting [8]); 96.4% (active) in assay [5] (at 50.0 µM); 2% in assay [6] (setting [7]); 87% (active) in assay [6] (setting [8]); 97.7% (active) in assay [6] (at 50.0 µM).
In the case of `Cc1cc(C=Nc2ccccc2)c(O)c2ncccc12`, the growth inhibition was 19% in assay [1] (setting [7]); 96% (active) in assay [1] (setting [8]); 98.8% (active) in assay [1] (at 50.0 µM); 10% in assay [2] (setting [7]); 95% (active) in assay [2] (setting [8]); 99.3% (active) in assay [2] (at 50.0 µM). Further, the growth inhibition was 15% in assay [3] (setting [7]); 98% (active) in assay [3] (setting [8]); 94.9% (active) in assay [3] (at 50.0 µM); 8% in assay [4] (setting [7]); 98% (active) in assay [4] (setting [8]); 83.7% (active) in assay [4] (at 50.0 µM). In addition, the growth inhibition in assay [5] (setting [7]) was 0%; in assay [5] (setting [8]) it was 98% (active); in assay [5] (at 50.0 µM) it was 99.1% (active); in assay [6] (setting [7]) it was 14%; in assay [6] (setting [8]) it was 99% (active); in assay [6] (at 50.0 µM), 99.2% (active).
